In PubChem BioAssay (NCI):
About 83,000 compounds went through this panel and 20% of them were active in at least one assay; those are over-represented in the sample as a whole.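 Step 1: grow cells in 96-well plates. Step 2: add test compound at a single concentration. Step 3: incubate 48 h. Step 4: record percent growth.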 A number with no mark means an inactive call. The source made the active and inactive calls. Rule for the calls: active = growth percent below 10; inactive = the rest.

Columns and labels:
Test in all cases: NCI-60 one-dose screen, 48 h (100 = growth as untreated, 0 = no growth, -100 = all killed)
Settings in all cases: 10 µM unless noted
NCI-H23 lung = test system: NCI-H23 lung
NCI-H226 lung = test system: NCI-H226 lung
NCI-H322M lung = test system: NCI-H322M lung
HOP-62 NSCLC = test system: HOP-62 NSCLC
NCI-H460 lung = test system: NCI-H460 lung
HOP-92 NSCLC = test system: HOP-92 NSCLC
NCI-H522 lung = test system: NCI-H522 lung
A549/ATCC NSCLC = test system: A549/ATCC NSCLC
786-0 renal = test system: 786-0 renal
COLO 205 colon = test system: COLO 205 colon
DU-145 prostate = test system: DU-145 prostate
K-562 leukemia = test system: K-562 leukemia
MALME-3M melanoma = test system: MALME-3M melanoma
MDA-MB-231 breast = test system: MDA-MB-231 breast
RXF 393 renal = test system: RXF 393 renal
SF-268 CNS = test system: SF-268 CNS
SF-295 CNS = test system: SF-295 CNS
SF-539 CNS = test system: SF-539 CNS
UACC-257 melanoma = test system: UACC-257 melanoma
M14 melanoma = test system: M14 melanoma

Compound	growth (NCI-H23 lung)	growth (NCI-H226 lung)	growth (NCI-H322M lung)	growth (HOP-62 NSCLC)	growth (NCI-H460 lung)	growth (HOP-92 NSCLC)	growth (NCI-H522 lung)	growth (A549/ATCC NSCLC)	growth (786-0 renal)	growth (COLO 205 colon)	growth (DU-145 prostate)	growth (K-562 leukemia)	growth (MALME-3M melanoma)	growth (MDA-MB-231 breast)	growth (RXF 393 renal)	growth (SF-268 CNS)	growth (SF-295 CNS)	growth (SF-539 CNS)	growth (UACC-257 melanoma)	growth (M14 melanoma)
CCCCCC#CC(=O)O	109%	107%	98.7%	98.2%	110%	83.6%	90.6%	97%	99%	107%	132%	103%	99.9%	110%	125%	110%	103%	103%	104%	120%
N#Cc1ccc(OC(=O)Nc2cc(Cl)cc(Cl)c2)cc1	-10.3% [100 µM] (active)	1.99% [100 µM] (active)	-3.43% [100 µM] (active)	-13.7% [100 µM] (active)	0.999% [100 µM] (active)	-35.9% [100 µM] (active)	-31.1% [100 µM] (active)	4.72% [100 µM] (active)	9.34% [100 µM] (active)	-85.9% [100 µM] (active)	18.9% [100 µM]	6.66% [100 µM] (active)	-32.5% [100 µM] (active)	-52.8% [100 µM] (active)	10.3% [100 µM]	12.5% [100 µM]	-23.1% [100 µM] (active)	-4.48% [100 µM] (active)	-20.1% [100 µM] (active)	-25.3% [100 µM] (active)
CN(C)c1ccc2c(N(C)C)cc(N(C)C)nc2c1	97.5%	83.2%	64.9%	82.1%	82.7%	69.8%	79.3%	98.5%	94.8%	65%	93%	64.4%	98.4%	64.2%	97.7%	91.6%	65.9%	84.9%	122%	81.7%
CCOC(=O)c1cc(C)[nH]c(=O)c1C#N	97.5%	101%	93.6%	97.3%	114%	104%	74.4%	98.5%	100%	114%	113%	82.6%	123%	116%	98.1%	105%	93.5%	95.6%	93%	102%
FC(F)(F)c1cc(NC2=NCCN=C(Nc3cc(C(F)(F)F)cc(C(F)(F)F)c3)SS2)cc(C(F)(F)F)c1	47.2%	67.9%	90.1%	74.8%	40%	0.524% (active)	13.1%	49.1%	70.6%	49.1%	66.6%	28.8%	37%	73.2%	77.6%	74.2%	52.6%	81.3%	64.4%	82.1%
